Screening results (PubChem BioAssay)
IMPase Li cell: qHTS Assay for Identifying the Cell-Membrane Permeable IMPase Inhibitors: Potentiation with Lithium; Potency, µM (series often up to 59.4 µM), for inactives: at the highest dose activity, negative = IMPase inhibition, usual class: inhibitors; CHO-M1 cells, IP1 TR-FRET (IP-One), carbachol + lithium; hit rate 0.35% among 210,000; active means well fitted inhibition curve with a large enough effect; inconclusive means small, poorly fitted or top-dose-only effect; inactive means no such curve, though single readings can be large or run the other way;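 further: IP1 builds up when IMPase is blocked and the TR-FRET signal falls; potency means the concentration at half of the fitted maximal effect; plate controls were basal vehicle for no effect and high inhibitor control for full effect; nearly all actives have a fitted effect of over 50% in size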
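CHO-M1, 2000 cells/well, 16–30 h culture; cpd + low Li+, 30 min 37C; lysis with d2-IP1/Eu-anti-IP1 Ab, 10 min RT; TR-FRET 665/620 ratio and 620 channel; AC50 via Hill.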
PNC inhibitor: High Content Assay for Compounds that inhibit the Assembly of the Perinucleolar Compartment. hit rate 3.1% among 140,000. activity change (PNC), negative = inhibition, % at 10 µM. PC3M PTB-GFP, PNC prevalence imaging, 16 h; active compounds read low;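 active means readout at or below -70, meaning at least 70% loss of cells showing the perinucleolar compartment, a nuclear body marking cancer cells; inconclusive means readout between -30 and a set limit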;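 further: plate controls were DMSO wells for no effect and camptothecin positive control wells for full effect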
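Read-out is percentage of cells bearing a perinucleolar compartment, from automated 20x imaging of fixed, Hoechst-stained PC3M PTB-GFP cells. Cells were seeded 4 h, then exposed 16 h to compound (23 nl of library stock) in duplicate plates.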
IMPase cell inh: qHTS Assay for Identifying the Cell-Membrane Permeable IMPase Inhibitors; Inositol monophosphatase 1 (Rattus norvegicus), P97697; CHO-M1 cells, IP1 accumulation, HTRF TR-FRET ratio; inhibition (IP1 accumulation), % at 46.1 µM; 120,000 tested, under 10 active; active means well fitted curve in the direction sought with a large enough effect in the signal ratio, not every such curve was filed as active; inconclusive means small, poorly fitted or top-dose-only effect, or a change in a side signal; inactive means no such curve, though single readings can be large or run the other way; the % refers to the signal ratio;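 further: cells stimulated with carbachol in lithium chloride buffer; plate controls were DMSO basal wells for no effect and reference inhibitor wells for full effect; higher means more IMPase inhibition seen as more IP1 and lower FRET ratio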
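Cellular IMPase inhibition is scored as a rise in cytosolic IP1, detected by competitive TR-FRET between d2-labelled IP1 and a europium anti-IP1 antibody. M1-expressing CHO cells were stimulated with carbachol for 30 min at 37C, with lithium (50 mM LiCl) present in the buffer.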
ALDH1A1 inh: qHTS Assay for Inhibitors of Aldehyde Dehydrogenase 1 (ALDH1A1) | Potency, µM (highest dose often 75.3 µM), without a hit: at the highest dose activity, negative = inhibition, usual class: inhibitors | AID 1030, 2008 | hit rate 7.3% among 220,000 | Purified ALDH1A1, NADH fluorescence, propionaldehyde substrate | Aldehyde dehydrogenase 1A1 (Homo sapiens), P00352;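 further: potency means the concentration at half of the fitted maximal effect; plate controls were no enzyme wells and a reference inhibitor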
Target sequence (P00352 whole entry, looked up): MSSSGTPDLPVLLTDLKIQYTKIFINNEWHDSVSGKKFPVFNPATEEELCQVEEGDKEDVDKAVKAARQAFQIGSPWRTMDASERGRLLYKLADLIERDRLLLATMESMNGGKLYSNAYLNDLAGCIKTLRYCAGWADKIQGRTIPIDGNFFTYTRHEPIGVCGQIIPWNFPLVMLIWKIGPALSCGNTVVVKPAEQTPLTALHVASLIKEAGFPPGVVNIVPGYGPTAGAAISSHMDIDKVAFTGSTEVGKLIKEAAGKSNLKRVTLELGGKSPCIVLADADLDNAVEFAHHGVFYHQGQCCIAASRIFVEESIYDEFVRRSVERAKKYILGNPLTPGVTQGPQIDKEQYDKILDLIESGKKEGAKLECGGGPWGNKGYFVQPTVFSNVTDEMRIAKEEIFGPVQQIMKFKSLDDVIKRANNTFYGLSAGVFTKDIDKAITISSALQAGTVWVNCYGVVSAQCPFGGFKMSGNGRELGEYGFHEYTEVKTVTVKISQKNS
HPGD inh: qHTS Assay for Inhibitors of HPGD (15-Hydroxyprostaglandin Dehydrogenase); AID 894, 2007; purified HPGD, NADH fluorescence kinetic, PGE2 substrate; 15-hydroxyprostaglandin dehydrogenase [NAD(+)] (Homo sapiens), P15428; hit rate 4.3% among 150,000; Potency, µM, for the others: at the top dose activity change, negative = inhibition, most hits filed as inhibitors; further: potency means the concentration at half of the fitted maximal effect
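20 nM HPGD preincubated 15 min at room temperature with compound in 50 mM Tris-HCl pH 8, 0.01% Tween 20. Started with 1 mM NAD+ and 30 uM prostaglandin E2; NADH fluorescence (360/450 nm) read 5 times over 30-s intervals, last minus first.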
* = called active by the depositor; [ ] = dose if it differs, or a comment. A selection: hits, their analogues and other compounds. The true share with any hit is near 11%. Unless noted, the call rests on the fitted dose curve; in most records, active means well fitted inhibition curve with a large enough effect (not every such curve was filed as active); inconclusive means small, poorly fitted or top-dose-only effect, or another doubt; inactive means no such curve, though single readings can be large or run the other way. Unless noted, on the % scale 0 is the no-effect control and ±100 the full control effect.

Screening C/C(=N\NC(=O)CN(c1ccccc1)S(=O)(=O)c1ccccc1[N+](=O)[O-])C(C)(C)C returned IMPase Li cell 5%, PNC inhibitor 37, IMPase cell inh 5, ALDH1A1 inh -3% and HPGD inh -8%.
`Cc1ccc(N2C(=O)CC(Sc3ccccc3C(=O)O)C2=O)cc1` (configuration not stated) gave IMPase Li cell 1%, PNC inhibitor 17, ALDH1A1 inh 0.71µM* and HPGD inh -6%.
`CC(=O)N1CCN(C(=S)NC(=O)c2ccc(S(=O)(=O)N3CCOCC3)cc2)CC1` gave IMPase Li cell -7%, PNC inhibitor 41, ALDH1A1 inh 0% and HPGD inh inconclusive.
Screening Cc1ccccc1NC1=CC(=O)CC(C)(C)C1 returned IMPase Li cell 2%, PNC inhibitor 5, IMPase cell inh 4, ALDH1A1 inh -1% and HPGD inh -26%.
O=C(O)CCSc1ncnc2nc[nH]c12 was read as IMPase Li cell -7%, ALDH1A1 inh 12%[13.5 µM] and HPGD inh -3%.
Screening OCCN[C@@H]1c2cc(Cl)ccc2-c2c(Cl)cc(Cl)cc21 returned IMPase Li cell 2%, ALDH1A1 inh 4%[13.5 µM] and HPGD inh 4%.
`COC(=O)c1cc(CSc2nnc(NC3CCCCC3)s2)oc1C` gave IMPase Li cell 46%[38.3 µM], PNC inhibitor inconclusive, IMPase cell inh inconclusive, ALDH1A1 inh inconclusive and HPGD inh -26%.
Screening COc1ccccc1OCc1ccc(C(=O)N2CCN3CCCC3C2)cc1 (configuration not stated) returned IMPase Li cell 4%[38.3 µM], PNC inhibitor -9, IMPase cell inh 14, ALDH1A1 inh inconclusive and HPGD inh 20µM*.
O=C1C(=O)N(Cc2cccc([N+](=O)[O-])c2)c2ccccc21 was read as IMPase Li cell 9%, PNC inhibitor 155, ALDH1A1 inh 0.05µM* and HPGD inh inconclusive.
For CS(=O)(=O)N(CC(=O)NCc1ccccc1)Cc1ccc(Cl)cc1 the results were IMPase Li cell 25%[38.3 µM], PNC inhibitor 10, IMPase cell inh -10, ALDH1A1 inh 8% and HPGD inh -2%.
Screening O=C(OCC(=O)N1c2ccccc2Sc2ccccc21)C1CC(=O)N(Cc2ccco2)C1 (configuration not stated) returned IMPase Li cell -3%[38.3 µM], PNC inhibitor -21, IMPase cell inh -8, ALDH1A1 inh 35µM* and HPGD inh -12%.
`Cc1cccc(N2C(=O)CC(N3CCN(c4cccc(C(F)(F)F)c4)CC3)C2=O)c1` (configuration not stated) gave IMPase Li cell 27%[38.3 µM], PNC inhibitor 32, IMPase cell inh -7, ALDH1A1 inh 28µM* and HPGD inh -20%.
For c1csc(-c2cn3ccc4ccccc4c3n2)c1 the results were IMPase Li cell 27% and ALDH1A1 inh 5µM*.
For CC1(C)C(=O)CC[C@@]2(C)C1CC(O)[C@@]1(C)C3=CC(=O)OC(c4ccoc4)[C@]3(C)CCC21 (some centres not stated) the results were IMPase Li cell 11%, ALDH1A1 inh -9% and HPGD inh -7%.
CCN1CCCc2cc(CN(CCN3CCOCC3)C(=O)Nc3ccc(C)c(C)c3)ccc21 was read as IMPase Li cell 16%[38.3 µM], PNC inhibitor inconclusive, IMPase cell inh 3, ALDH1A1 inh 28µM* and HPGD inh -8%.
For O=C(O)c1ccccc1C(=O)Nc1ccc(-c2csc(-c3ccccc3)n2)cc1 the results were IMPase Li cell -25%, PNC inhibitor -98*, IMPase cell inh -11, ALDH1A1 inh inconclusive and HPGD inh inconclusive.
`CCN1CCN(C(=O)c2ccc(CSc3ccc(C)cc3)cc2)CC1` gave IMPase Li cell 18%[38.3 µM], PNC inhibitor -7, IMPase cell inh 5, ALDH1A1 inh inconclusive and HPGD inh 14µM*.
`O=C1NC2(CCCCC2)NN1c1ccccc1` gave IMPase Li cell -25%[38.3 µM], PNC inhibitor 5, IMPase cell inh -6, ALDH1A1 inh -5% and HPGD inh -7%.
CC(C)(c1cc(Br)c(OCC(Br)CBr)c(Br)c1)c1cc(Br)c(OCC(Br)CBr)c(Br)c1 (configuration not stated) was read as IMPase Li cell 0%, ALDH1A1 inh inconclusive and HPGD inh -5%.
For COC(=O)c1c(NC(=O)c2ccccc2N(C)S(=O)(=O)c2ccccc2)sc2c1CCCC2 the results were IMPase Li cell 6%, PNC inhibitor -108*, IMPase cell inh 7, ALDH1A1 inh inconclusive and HPGD inh inconclusive.
For Cc1ccc(N=Cc2cc(C)n(C3CCCC3)c2C)cc1 the results were IMPase Li cell -11%[38.3 µM], PNC inhibitor 53, IMPase cell inh 5, ALDH1A1 inh 8.9µM* and HPGD inh -19%.
For COc1ccc(CCNc2oc(COc3ccccc3F)nc2C#N)cc1 the results were IMPase Li cell 18%, PNC inhibitor inconclusive, IMPase cell inh 4, ALDH1A1 inh inconclusive and HPGD inh 18µM*.
For O=C(CN1CCOCC1)N1CCc2ccccc2C(c2ccccc2)C1 (configuration not stated) the results were IMPase Li cell 17%[38.3 µM], PNC inhibitor 24, IMPase cell inh 1, ALDH1A1 inh 14µM* and HPGD inh -13%.
Screening CCOc1ccc(C(=O)CSc2nnc(C3CC3)n2C)cc1 returned IMPase Li cell -1%, PNC inhibitor -2, IMPase cell inh 9[0.0738 µM], ALDH1A1 inh 7.9µM* and HPGD inh -25%.
Screening CCn1c(SCC(=O)Nc2ccc3c(c2)oc2ccccc23)nnc1-c1ccc(N)cc1 returned IMPase Li cell 24%[38.3 µM], PNC inhibitor inconclusive, IMPase cell inh 1, ALDH1A1 inh 25µM* and HPGD inh inconclusive.
Screening O=C(CC1SC(=O)N(c2ccccc2)C1=O)Nc1ccccc1 (configuration not stated) returned IMPase Li cell -11%[38.3 µM], PNC inhibitor inconclusive, IMPase cell inh 1, ALDH1A1 inh 8.9µM* and HPGD inh inconclusive.
For CSc1ccc(Cl)c(C(=O)OCC(=O)NCc2ccco2)c1 the results were IMPase Li cell 19%[38.3 µM], PNC inhibitor 6, IMPase cell inh 10, ALDH1A1 inh inconclusive and HPGD inh inconclusive.
Screening CCCN1C(=O)/C(=C/c2nc3ccccc3c(=O)[nH]2)c2cc(C)ccc21 returned ALDH1A1 inh 1%.
`Nc1nnc(CCc2ccccc2)s1` gave IMPase Li cell -11%[38.3 µM], PNC inhibitor -4, IMPase cell inh -6, ALDH1A1 inh 2% and HPGD inh -9%.
